Among the data in ChEMBL document CHEMBL3988442, “University of Dundee, Small-Polar-MMV Screening Library” (2021) are Percent Effect values, retold here.

What all share (set-up): scale not given: direction of the effect not stated beside the values
In experiment [1] the target is Protein translocase subunit SecA (Escherichia coli (strain K12)) (UniProt P10408). The experiment in a line: Assay to Identify E. coli SecA ATPase Inhibitors. Particulars: 30 µM. The class given is functional.
Experiment [2] concerns the target T1, Ubiquitin-activating enzyme e1, putative (Leishmania donovani (strain BPK282A1)) (UniProt E9BSI1).
T1 sequence (whole entry): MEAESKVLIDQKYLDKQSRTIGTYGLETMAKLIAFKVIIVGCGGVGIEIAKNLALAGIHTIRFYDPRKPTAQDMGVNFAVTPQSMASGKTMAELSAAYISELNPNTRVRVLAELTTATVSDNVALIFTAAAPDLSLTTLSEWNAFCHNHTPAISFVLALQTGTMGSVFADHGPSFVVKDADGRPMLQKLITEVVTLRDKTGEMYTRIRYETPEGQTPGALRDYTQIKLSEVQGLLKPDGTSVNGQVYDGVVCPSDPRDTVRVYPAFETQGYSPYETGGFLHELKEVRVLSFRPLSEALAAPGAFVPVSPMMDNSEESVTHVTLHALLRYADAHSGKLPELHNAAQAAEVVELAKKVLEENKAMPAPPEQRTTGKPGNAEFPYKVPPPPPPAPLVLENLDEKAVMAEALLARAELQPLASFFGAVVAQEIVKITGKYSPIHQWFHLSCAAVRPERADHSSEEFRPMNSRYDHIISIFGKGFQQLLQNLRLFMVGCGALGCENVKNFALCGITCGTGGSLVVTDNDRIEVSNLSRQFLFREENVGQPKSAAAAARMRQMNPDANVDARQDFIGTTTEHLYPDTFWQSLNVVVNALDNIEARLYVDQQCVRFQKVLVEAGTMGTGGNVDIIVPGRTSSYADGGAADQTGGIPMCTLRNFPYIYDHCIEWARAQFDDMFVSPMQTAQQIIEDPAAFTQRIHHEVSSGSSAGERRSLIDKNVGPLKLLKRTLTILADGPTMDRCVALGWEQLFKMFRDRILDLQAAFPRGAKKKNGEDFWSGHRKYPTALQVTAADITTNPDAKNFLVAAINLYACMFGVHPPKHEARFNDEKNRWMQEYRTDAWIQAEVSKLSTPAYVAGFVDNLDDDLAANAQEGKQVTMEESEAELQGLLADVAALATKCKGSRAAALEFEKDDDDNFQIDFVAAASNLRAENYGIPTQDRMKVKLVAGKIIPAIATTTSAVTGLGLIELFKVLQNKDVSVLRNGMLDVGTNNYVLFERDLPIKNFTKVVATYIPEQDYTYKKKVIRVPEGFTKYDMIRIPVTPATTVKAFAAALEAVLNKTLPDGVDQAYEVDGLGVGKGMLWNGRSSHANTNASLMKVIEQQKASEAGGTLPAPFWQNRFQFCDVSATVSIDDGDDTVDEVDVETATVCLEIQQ
The experiment in a line: Leishmania donovani Ubiquitin Activating Enzyme (LdE1). Particulars: 30 µM. The format is functional.

The target in experiment [3] is AMP-activated protein kinase, AMPK (Homo sapiens) (UniProt P54646+O43741+P54619+Q9UGJ0+Q9Y478+Q13131+Q9UGI9). The experiment in a line: AMP-dependent Kinase enzyme assay. An in vitro enzyme assay that detects ADP turnover that is directly proportional to AMPK activity. This uses naive AMPK that is activated during the assay with MK-8722. The class given is functional. Particulars: 30 µM.

Experiment [4] concerns the target Sialic acid-binding Ig-like lectin 9 (Homo sapiens) (UniProt Q9Y336). The experiment in a line: Hs-Siglec9 ALPHAscreen SOP 20170721. Particulars: 10 µM.
The test system of a further experiment is Trypanosoma cruzi. The experiment can be described thus: Trypanosoma cruzi phosphomannomutase and mannose-1-phosphate guanylyltransferase assay. Particulars: 10 µM. The format is functional.
The target of experiment [5] is T2, Arginase-2, mitochondrial (Homo sapiens) (UniProt P78540).
T2 sequence (whole entry): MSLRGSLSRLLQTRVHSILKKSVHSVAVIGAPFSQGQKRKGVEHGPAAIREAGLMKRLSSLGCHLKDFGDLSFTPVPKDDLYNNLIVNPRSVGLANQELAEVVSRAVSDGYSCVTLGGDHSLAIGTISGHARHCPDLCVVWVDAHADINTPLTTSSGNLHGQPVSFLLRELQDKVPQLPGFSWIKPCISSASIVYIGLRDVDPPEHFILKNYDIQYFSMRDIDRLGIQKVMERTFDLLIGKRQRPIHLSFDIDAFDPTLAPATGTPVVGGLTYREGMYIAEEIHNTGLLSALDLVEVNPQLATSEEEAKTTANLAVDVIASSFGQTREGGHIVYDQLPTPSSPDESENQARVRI
The experiment can be described thus: in vitro enzyme assay to detect the production of urea directly proportional to the activity of Arginase II. Further: in the data most compounds retested in dose-response had high values. The class given is functional. Particulars: 33.3 µM.

Experiment [6] concerns the target T3, Proteasome subunit beta (Trypanosoma cruzi) (UniProt O96673).
T3 sequence (whole entry): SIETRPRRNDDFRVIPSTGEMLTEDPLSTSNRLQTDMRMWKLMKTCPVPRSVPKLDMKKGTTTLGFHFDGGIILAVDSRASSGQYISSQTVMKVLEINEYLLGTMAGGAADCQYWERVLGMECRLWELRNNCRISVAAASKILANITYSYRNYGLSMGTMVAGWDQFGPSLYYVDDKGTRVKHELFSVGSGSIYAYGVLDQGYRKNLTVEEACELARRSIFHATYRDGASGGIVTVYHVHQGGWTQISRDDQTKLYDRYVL
The experiment can be described thus: Trypanosoma cruzi proteasome chymotrypsin-like activity (TcProtChymo) assay. Further: in the data most compounds retested in dose-response had high values. The format is functional. Particulars: 9.37 µM.

Another experiment is filed under the species Homo sapiens. The experiment can be described thus: To identify inhibition of the IFN signalling (Jak-Stat) pathway via expression of an eGFP reporter gene under the control of an IFN-stimulated response element (ISRE) containing MxA promoter. The class given is functional. Particulars: 30 µM. On the technique in general: A reporter such as luciferase makes a cellular process visible.

The target in experiment [7] is T4, Tyrosyl-tRNA synthetase, putative (Trypanosoma cruzi (strain CL Brener)) (UniProt Q4DSP6).
T4 sequence (whole entry): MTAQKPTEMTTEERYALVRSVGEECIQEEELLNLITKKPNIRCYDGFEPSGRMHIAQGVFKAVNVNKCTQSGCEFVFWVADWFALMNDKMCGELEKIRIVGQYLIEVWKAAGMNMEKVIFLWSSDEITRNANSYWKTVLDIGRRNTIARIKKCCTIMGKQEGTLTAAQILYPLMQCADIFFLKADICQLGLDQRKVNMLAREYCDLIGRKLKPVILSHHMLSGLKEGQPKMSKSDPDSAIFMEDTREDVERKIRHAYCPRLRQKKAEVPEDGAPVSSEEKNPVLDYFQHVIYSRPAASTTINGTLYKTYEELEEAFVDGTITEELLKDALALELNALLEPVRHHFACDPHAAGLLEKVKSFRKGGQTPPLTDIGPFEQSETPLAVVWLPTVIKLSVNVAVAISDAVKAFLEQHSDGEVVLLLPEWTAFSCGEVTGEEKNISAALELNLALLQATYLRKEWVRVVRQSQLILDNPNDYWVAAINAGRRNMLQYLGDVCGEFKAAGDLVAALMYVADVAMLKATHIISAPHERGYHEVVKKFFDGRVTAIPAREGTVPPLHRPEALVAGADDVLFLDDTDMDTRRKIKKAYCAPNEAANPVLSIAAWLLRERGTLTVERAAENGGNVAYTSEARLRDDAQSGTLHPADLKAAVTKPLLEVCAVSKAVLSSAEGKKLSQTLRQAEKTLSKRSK
The experiment in a line: Trypanosoma cruzi tyrosyl tRNA synthetase (TcYRS) _High Tyrosine SOP. Further: in the data most compounds retested in dose-response had high values. Particulars: 30 µM. The class given is functional.

Experiment [8] deals with T4, Tyrosyl-tRNA synthetase, putative (Trypanosoma cruzi (strain CL Brener)). The experiment in a line: Trypanosoma cruzi tyrosyl tRNA synthetase (TcYRS) SOP. The format is functional. Particulars: 30 µM.
The target of experiment [9] is Chromo domain-containing protein 1 (Saccharomyces cerevisiae (strain ATCC 204508 / S288c) (Baker's yeast)) (UniProt P32657). The experiment in a line: ScCHD-1 Enzyme Inhibition Assay. Further: in the data most compounds retested in dose-response had high values. Particulars: 30 µM. The class given is functional.

The structures appear in SMILES notation. For some of these results: Results with a measured potency or affinity are listed apart.

Sequence of Protein translocase subunit SecA (Escherichia coli (strain K12)) (P10408 whole entry): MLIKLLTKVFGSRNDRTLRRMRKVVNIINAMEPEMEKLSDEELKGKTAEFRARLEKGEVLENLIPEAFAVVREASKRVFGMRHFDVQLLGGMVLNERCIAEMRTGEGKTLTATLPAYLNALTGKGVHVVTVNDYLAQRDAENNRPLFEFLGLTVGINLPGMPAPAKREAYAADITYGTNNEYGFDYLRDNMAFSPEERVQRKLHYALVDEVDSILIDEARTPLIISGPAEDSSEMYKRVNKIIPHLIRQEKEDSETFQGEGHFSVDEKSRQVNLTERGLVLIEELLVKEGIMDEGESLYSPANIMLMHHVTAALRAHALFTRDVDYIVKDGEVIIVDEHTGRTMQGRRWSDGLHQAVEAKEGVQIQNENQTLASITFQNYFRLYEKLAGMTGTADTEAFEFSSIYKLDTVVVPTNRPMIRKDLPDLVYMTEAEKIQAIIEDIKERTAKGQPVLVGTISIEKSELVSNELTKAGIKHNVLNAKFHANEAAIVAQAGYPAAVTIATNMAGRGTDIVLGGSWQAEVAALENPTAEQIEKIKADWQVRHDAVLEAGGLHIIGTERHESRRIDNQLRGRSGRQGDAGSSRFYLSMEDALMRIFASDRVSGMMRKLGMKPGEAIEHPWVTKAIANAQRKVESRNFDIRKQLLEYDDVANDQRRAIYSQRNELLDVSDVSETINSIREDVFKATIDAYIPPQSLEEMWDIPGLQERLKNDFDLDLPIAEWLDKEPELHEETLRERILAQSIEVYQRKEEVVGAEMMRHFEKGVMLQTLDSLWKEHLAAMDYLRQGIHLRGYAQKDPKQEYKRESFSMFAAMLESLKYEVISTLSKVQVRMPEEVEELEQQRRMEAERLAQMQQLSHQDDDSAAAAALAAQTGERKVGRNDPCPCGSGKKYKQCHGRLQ
Sequence of Chromo domain-containing protein 1 (Saccharomyces cerevisiae (strain ATCC 204508 / S288c) (Baker's yeast)) (P32657 whole entry, the tested form may be a part): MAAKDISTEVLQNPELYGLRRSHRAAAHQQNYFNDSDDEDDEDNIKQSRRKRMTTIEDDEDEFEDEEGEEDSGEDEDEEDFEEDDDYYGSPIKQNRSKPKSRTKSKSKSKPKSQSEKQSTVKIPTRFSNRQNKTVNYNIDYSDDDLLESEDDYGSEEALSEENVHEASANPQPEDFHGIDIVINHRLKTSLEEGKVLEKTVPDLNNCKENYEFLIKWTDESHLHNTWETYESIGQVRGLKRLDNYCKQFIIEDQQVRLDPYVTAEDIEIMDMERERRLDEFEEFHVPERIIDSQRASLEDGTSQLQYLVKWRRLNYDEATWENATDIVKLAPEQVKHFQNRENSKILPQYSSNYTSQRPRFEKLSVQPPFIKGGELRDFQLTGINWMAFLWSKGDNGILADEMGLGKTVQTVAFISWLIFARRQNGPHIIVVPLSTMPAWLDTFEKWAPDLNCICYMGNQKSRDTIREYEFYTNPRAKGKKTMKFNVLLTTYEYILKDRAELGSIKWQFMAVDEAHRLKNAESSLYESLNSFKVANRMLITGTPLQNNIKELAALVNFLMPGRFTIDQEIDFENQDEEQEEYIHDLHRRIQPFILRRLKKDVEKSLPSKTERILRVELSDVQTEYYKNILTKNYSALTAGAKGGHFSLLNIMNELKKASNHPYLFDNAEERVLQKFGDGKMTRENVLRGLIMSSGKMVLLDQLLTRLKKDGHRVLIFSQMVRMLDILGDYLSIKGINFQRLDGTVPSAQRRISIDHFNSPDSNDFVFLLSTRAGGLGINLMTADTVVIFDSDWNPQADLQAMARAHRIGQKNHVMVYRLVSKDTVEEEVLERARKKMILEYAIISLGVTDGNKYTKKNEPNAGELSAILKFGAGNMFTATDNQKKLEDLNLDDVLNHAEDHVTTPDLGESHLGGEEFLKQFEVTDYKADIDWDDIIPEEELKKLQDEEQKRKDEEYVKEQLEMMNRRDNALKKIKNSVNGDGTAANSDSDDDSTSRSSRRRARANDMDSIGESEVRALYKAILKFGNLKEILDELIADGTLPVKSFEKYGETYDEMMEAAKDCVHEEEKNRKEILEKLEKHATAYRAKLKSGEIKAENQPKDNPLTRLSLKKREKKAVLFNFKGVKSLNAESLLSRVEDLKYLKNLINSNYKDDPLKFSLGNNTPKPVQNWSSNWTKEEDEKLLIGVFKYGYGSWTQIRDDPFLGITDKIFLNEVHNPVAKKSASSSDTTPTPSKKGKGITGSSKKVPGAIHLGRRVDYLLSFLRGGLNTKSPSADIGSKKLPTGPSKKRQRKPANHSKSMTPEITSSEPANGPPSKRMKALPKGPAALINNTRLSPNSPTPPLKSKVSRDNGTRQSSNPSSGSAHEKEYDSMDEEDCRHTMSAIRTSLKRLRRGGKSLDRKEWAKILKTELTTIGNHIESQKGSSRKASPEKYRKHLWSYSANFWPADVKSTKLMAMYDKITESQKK
Sequence of Sialic acid-binding Ig-like lectin 9 (Homo sapiens) (Q9Y336 whole entry): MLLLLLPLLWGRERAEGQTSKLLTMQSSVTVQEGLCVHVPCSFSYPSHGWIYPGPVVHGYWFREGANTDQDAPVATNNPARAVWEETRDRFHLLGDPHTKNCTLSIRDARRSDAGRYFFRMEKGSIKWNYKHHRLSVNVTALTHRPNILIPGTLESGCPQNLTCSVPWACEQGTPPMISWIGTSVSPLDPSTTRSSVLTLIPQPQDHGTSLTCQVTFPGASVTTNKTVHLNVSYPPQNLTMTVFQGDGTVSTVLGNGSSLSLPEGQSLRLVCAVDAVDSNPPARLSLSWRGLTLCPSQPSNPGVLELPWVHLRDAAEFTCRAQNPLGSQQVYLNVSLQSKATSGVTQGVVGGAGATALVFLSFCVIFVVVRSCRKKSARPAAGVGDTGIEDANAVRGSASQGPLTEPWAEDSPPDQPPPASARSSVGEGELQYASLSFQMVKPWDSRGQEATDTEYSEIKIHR

Regarding `COCCCN1CCCN(C(C)c2nc(C3CC3)no2)CC1` (stereo unspecified), the Percent Effect in experiment [1] is -1.91%; in experiment [2] it was 8.11%; in experiment [3], -3.11%; in [4], 15.8%; with Trypanosoma cruzi, 4.74%; in experiment [5], -13.5%. Moreover, the Percent Effect in [6] is 6.46%; in the experiment listed under Homo sapiens, -3.07%; in [7] it was 4.95%; in [8] it was 15.8%; in [9], -1.39%.

Consider `CCC(=O)N1CCCC(c2cc(Nc3ncccn3)nc(C)n2)C1` (stereo unspecified), for which the Percent Effect in experiment [1] was -3.27%; in [2], 1.35%; in [3], 13.2%; in [4] it was -0.199%; with Trypanosoma cruzi, -1.58%; in [5], -5.8%. In addition, the Percent Effect in [6] is 10.6%; in the experiment listed under Homo sapiens, -1.71%; in experiment [7], 6.45%; in experiment [8] it was 11.7%; in [9], -6.06%.

`Cc1ccnc(OCC(=O)N2CCC(C(N)=O)CC2)n1`: the Percent Effect in experiment [1] is -3.87%; in [2] it was 21.9%; in experiment [3], 0.564%; in [4], 12.6%; in the experiment on Trypanosoma cruzi it was 1.37%; in experiment [5] it was 5%. The Percent Effect in experiment [6] was 11.4%; in the experiment listed under Homo sapiens, 7.23%; in [7], 6.45%; in experiment [8] it was 15%; in experiment [9] it was -7.43%.

`CC(C)C(=O)N1CCCC(c2ncncc2-c2ccncc2)C1` (stereo unspecified): the Percent Effect was -0.489% in [1]; 10.7% in experiment [2]; 4.63% in experiment [3]; -4.06% in [4]; 5.91% with Trypanosoma cruzi; -4.89% in experiment [5]. Moreover, the Percent Effect in [6] was 6.61%; in the experiment listed under Homo sapiens, -4.43%; in experiment [7] it was 1.06%; in [8] it was 8.97%; in [9], -4.02%.

Take `CS(=O)(=O)N1CCOCC2(CN(Cc3ccco3)CCO2)C1` (stereo unspecified): the Percent Effect in [1] was -1.05%; in experiment [2], 5.48%; in [3], 3.7%; in experiment [4] it was 1.39%; in the experiment on Trypanosoma cruzi, -1.19%; in experiment [5], 4.79%. Besides, the Percent Effect in [6] worked out at 5.39%; in the experiment listed under Homo sapiens, 1.38%; in experiment [7], 6.25%; in experiment [8], 11.1%; in experiment [9], 0.698%.

Regarding `COc1ccc(C)cc1CSCCn1nc2ccccn2c1=O`, the Percent Effect in [1] was -4.01%; in [2], 20.8%; in experiment [3], -1.24%; in [4], -10.9%; in the experiment on Trypanosoma cruzi, 4.6%; in [5] it was -1.47%. Further, the Percent Effect is 12.7% in experiment [6]; 11.9% in the experiment filed under Homo sapiens; 3.81% in experiment [7]; 21.2% in [8]; -22.4% in experiment [9].

For `OC(CN1CCC(c2ccn[nH]2)CC1)c1cccc(F)c1` (stereo unspecified), the Percent Effect is 1.18% in experiment [1]; 12.7% in experiment [2]; 4.09% in experiment [3]; 4.6% in [4]; -3.49% in the experiment on Trypanosoma cruzi; 6.84% in experiment [5]. The Percent Effect in [6] was 6.31%; in the experiment listed under Homo sapiens, 13.5%; in experiment [7], 5.42%; in [8], 11.4%; in [9] it was -4.54%.

As for `COc1ccc(CNC(=O)NCC2CCOC2)c(C(F)(F)F)c1` (stereo unspecified), the Percent Effect was -7.19% in [1]; 1.39% in experiment [2]; -0.168% in experiment [3]; 4.9% in experiment [4]; -4.37% in the experiment with Trypanosoma cruzi; -0.442% in experiment [5]. Moreover, the Percent Effect in [6] was 9.3%; in the experiment listed under Homo sapiens it was 16.2%; in [7], 5.26%; in experiment [8], 2.56%; in [9], -0.725%.

With `CCc1nccn1C1CCCN(C(=O)Cc2cn3ccccc3n2)C1` (stereo unspecified), the Percent Effect in experiment [1] is -4.36%; in experiment [2] it was 8.86%; in [3], -1.52%; in experiment [4], -5.05%; in the experiment on Trypanosoma cruzi it was 3.18%; in [5] it was -1.5%. The Percent Effect in experiment [6] is 13.2%; in the experiment listed under Homo sapiens, 17.9%; in experiment [7], -1.04%; in experiment [8], 10.1%; in [9], -29%.

As to `Cc1noc(C)c1CCC(=O)N1CCCN(Cc2cscn2)CC1`, the Percent Effect in experiment [1] was -1.71%; in [2], 13.2%; in experiment [3] it was -5.71%; in experiment [4] it was -4.5%; with Trypanosoma cruzi, -3.76%; in experiment [5], 6.9%. The Percent Effect is 21.1% in [6]; 23% in the experiment listed under Homo sapiens; 8.33% in experiment [7]; 17.1% in experiment [8]; -10.5% in [9].

Consider `CCc1nccn1C1CCCN(C(=O)c2cnn3ccc(C)nc23)C1` (stereo unspecified), for which the Percent Effect in experiment [1] is -3.42%; in [2] it was -2.7%; in experiment [3], -5.57%; in experiment [4], 1.51%; with Trypanosoma cruzi, -0.283%; in experiment [5] it was -2%. In addition, the Percent Effect in experiment [6] was 4.5%; in the experiment listed under Homo sapiens it was 4.32%; in experiment [7], 5.42%; in experiment [8], -6.17%; in [9], -7.37%.
